Results as given in the supplement of paper PMC3545927.
Some of the results follow. How many sequences the whole screen found active is unknown.

B1: FS-426 (peptide)
chain: CAGFLRKRREAGNASASA
B2: FS-2117 (peptide)
chain: CAYPKRSAGEAGNASASA
B3: FS-896 (peptide)
chain: CAWQRRQRRGAGNASASA
B4: FS-465 (peptide)
chain: CANCLRQRRGAGNASASA
B5: FS-1022 (peptide)
chain: CAKWLRFIRGAGNASASA
B6: FS-981 (peptide)
chain: CADGNRQVRGAGNASASA
B7: FS-1136 (peptide)
chain: CALNNRQIRGAGNASASA
B8: FS-1094 (peptide)
chain: CATKNRQRRGAGNASASA
B9: FS-1050 (peptide)
chain: CAPPRRQRRGAGNASASA
B10: HC2146 (peptide)
chain: CAMVVTSTWVAGNASASA
B11: HC825 (peptide)
chain: CAIGTVLDQAAGNASASA
B12: FS-3255 (peptide)
chain: CARHKRLSYQAGNASASA
B13: FS-2812 (peptide)
chain: CARSKRRWVIAGNASASA
B14: FS-2778 (peptide)
chain: CARRKRDWVIAGNASASA
B15: FS-2751 (peptide)
chain: CARQKRDWIWAGNASASA
B16: FS-2289 (peptide)
chain: CARQKRDPAFAGNASASA
B17: HC1509 (peptide)
chain: CARRCRASGVAGNASASA
B18: FS-2749 (peptide)
chain: CARQKKGVVPAGNASASA
B19: FS-2211 (peptide)
chain: CARHKRQSGVAGNASASA
B20: FS-2169 (peptide)
chain: CARQKRGWMWAGNASASA
B21: HC2280 (peptide)
chain: CACLEVVTSTAGNASASA
B22: HC1625 (peptide)
chain: CAARLLARGGAGNASASA
B23: HC1029 (peptide)
chain: CAQTASRQAEAGNASASA
B24: HC801 (peptide)
chain: CAGVRTITTGAGNASASA
B25: HC2524 (peptide)
chain: CASTPCSIHLAGNASASA
B26: HC1843 (peptide)
chain: CATAPCSGSWAGNASASA
B27: FS-1822 (peptide)
chain: CARHERDAGVAGNASASA
B28: FS-2586 (peptide)
chain: CARQKRDWVIAGNASASA
B29: FS-2750 (peptide)
chain: CARQKRDTTHAGNASASA
B30: FS-2444 (peptide)
chain: CARQKRFVLSAGNASASA
B31: FS-2677 (peptide)
chain: CARHKRDWVVAGNASASA
B32: FU6 (peptide)
chain: CARQKRFVLSAGNASASA
B33: FS-2755 (peptide)
chain: CARQKRLFCRAGNASASA
B34: FS-2113 (peptide)
chain: CARYSRGVLSAGNASASA
B35: HC1644 (peptide)
chain: CALSGWFTAGAGNASASA
B36: HC303 (peptide)
chain: CAFLVGQLFTAGNASASA
B37: HC875 (peptide)
chain: CASGDVVVVAAGNASASA
B38: HC1729 (peptide)
chain: CAMEECSYHLAGNASASA
B39: TR10 (peptide)
chain: CAAPRSSMSNAGNASASA
B40: FS-3033 (peptide)
chain: CARQKKADEPAGNASASA
B41: FS-2506 (peptide)
chain: CARQKRDANSAGNASASA
B42: HC936 (peptide)
chain: CACQDHLEFWAGNASASA
B43: FS-446 (peptide)
chain: CAKDGRRRKSAGNASASA
B44: FS-1020 (peptide)
chain: CAKPRRRRKSAGNASASA
B45: FS-129 (peptide)
chain: CAGVGRVLRSAGNASASA
B46: FS-1019 (peptide)
chain: CAKPRRILRSAGNASASA

Target: furin, P09958
Sequence (P09958 whole entry): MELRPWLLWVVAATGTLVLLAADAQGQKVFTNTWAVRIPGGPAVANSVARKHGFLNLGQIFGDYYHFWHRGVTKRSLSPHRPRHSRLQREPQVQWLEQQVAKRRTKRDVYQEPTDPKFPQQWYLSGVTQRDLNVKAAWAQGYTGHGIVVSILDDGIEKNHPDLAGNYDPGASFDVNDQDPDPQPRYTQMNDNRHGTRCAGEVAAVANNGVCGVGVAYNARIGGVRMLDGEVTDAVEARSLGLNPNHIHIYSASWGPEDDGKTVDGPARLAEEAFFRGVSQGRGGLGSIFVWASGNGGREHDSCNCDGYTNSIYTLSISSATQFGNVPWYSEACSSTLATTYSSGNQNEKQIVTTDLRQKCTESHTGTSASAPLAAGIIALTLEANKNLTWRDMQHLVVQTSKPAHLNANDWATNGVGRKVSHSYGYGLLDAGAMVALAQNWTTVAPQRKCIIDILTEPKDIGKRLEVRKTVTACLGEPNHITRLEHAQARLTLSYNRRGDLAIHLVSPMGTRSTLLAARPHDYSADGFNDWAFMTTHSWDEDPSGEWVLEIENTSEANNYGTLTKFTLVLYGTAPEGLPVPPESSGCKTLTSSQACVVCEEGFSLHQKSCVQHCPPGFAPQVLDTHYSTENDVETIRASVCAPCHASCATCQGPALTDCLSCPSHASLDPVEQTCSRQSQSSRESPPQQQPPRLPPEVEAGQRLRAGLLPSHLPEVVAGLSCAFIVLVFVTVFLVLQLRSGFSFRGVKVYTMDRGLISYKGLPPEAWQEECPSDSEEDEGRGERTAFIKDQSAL
Assay: furin cleavage Z-score vs untreated control; higher = more cleavage, active = 3.5 or more, inactive = 1 or less, 8 variable residues between constant flanks
Method: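 Multiplexed peptide-cDNA fusion cleavage assay. 8-mer variable peptides flanked by constant Cys-Ala (N-term) and Ala-Gly-Asn-Ala-Ser-Ala-Ser-Ala (C-term) and conjugated to a cDNA oligonucleotide were bead-immobilised via the N-terminus. They were treated with purified furin at a 1:10 enzyme:substrate ratio in 50 mM HEPES pH 7.5, 1 mM CaCl2, 100 mM NaCl for 7.5, 15 or 30 min. Released cDNA was counted by next-generation sequencing, and log counts versus no-furin controls were lowess-adjusted and converted to robust Z-scores.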

Row | Sequence | furin cleavage Z-score (7.5 min) | furin cleavage Z-score (15 min) | furin cleavage Z-score (30 min)
1 | B1 | 11.1 (active) | 11.2 (active) | 8.58 (active)
2 | B2 | -0.54 (inactive) | -0.564 (inactive) | 0.202 (inactive)
3 | B3 | 6 (active) | 6.49 (active) | 5.96 (active)
4 | B4 | -0.759 (inactive) | -0.337 (inactive) | -0.511 (inactive)
5 | B5 | 2.09 | 0.354 (inactive) | 3.09
6 | B6 | 0.00638 (inactive) | -1.04 (inactive) | 0.17 (inactive)
7 | B7 | 3.62 (active) | 5.07 (active) | 5.04 (active)
8 | B8 | 6.87 (active) | 7.34 (active) | 5.71 (active)
9 | B9 | 0.924 (inactive) | 0.828 (inactive) | 1.23
10 | B10 | -1.12 (inactive) | -1.84 (inactive) | -2.22 (inactive)
11 | B11 | -1.51 (inactive) | -1.57 (inactive) | -0.129 (inactive)
12 | B12 | -1.36 (inactive) | -0.609 (inactive) | 1.23
13 | B13 | -0.553 (inactive) | -0.688 (inactive) | 0.146 (inactive)
14 | B14 | 3.18 | 5.46 (active) | 8.57 (active)
15 | B15 | 3.51 (active) | 5.26 (active) | 8.38 (active)
16 | B16 | 2.9 | 3.65 (active) | 5.36 (active)
17 | B17 | -1.17 (inactive) | -0.493 (inactive) | -0.69 (inactive)
18 | B18 | 0.952 (inactive) | -0.837 (inactive) | -1.72 (inactive)
19 | B19 | 5.97 (active) | 7.29 (active) | 6.66 (active)
20 | B20 | -0.547 (inactive) | 2.65 | 3
21 | B21 | -1.07 (inactive) | -0.98 (inactive) | 0.458 (inactive)
22 | B22 | -1.06 (inactive) | -1.7 (inactive) | -0.871 (inactive)
23 | B23 | 1.23 | 0.0169 (inactive) | -0.455 (inactive)

Row | Sequence | furin cleavage Z-score (7.5 min) | furin cleavage Z-score (15 min) | furin cleavage Z-score (30 min)
24 | B24 | 0.457 (inactive) | -0.157 (inactive) | -1.39 (inactive)
25 | B25 | -0.158 (inactive) | 0.385 (inactive) | 1.12
26 | B26 | -0.496 (inactive) | -0.615 (inactive) | -1.22 (inactive)
27 | B27 | 0.322 (inactive) | 0.612 (inactive) | -0.236 (inactive)
28 | B28 | 2.07 | 4.34 (active) | 6.74 (active)
29 | B29 | 12.5 (active) | 13.1 (active) | 9.68 (active)
30 | B30 | 4.98 (active) | 5.66 (active) | 7.27 (active)
31 | B31 | 4.03 (active) | 1.73 | 8.28 (active)
32 | B32 | 5.85 (active) | 4.21 (active) | 6.95 (active)
33 | B33 | -1.26 (inactive) | 0.165 (inactive) | 0.958 (inactive)
34 | B34 | 0.374 (inactive) | 0.104 (inactive) | 0.696 (inactive)
35 | B35 | -0.277 (inactive) | -0.506 (inactive) | -1.36 (inactive)
36 | B36 | -0.568 (inactive) | -0.266 (inactive) | 0.343 (inactive)
37 | B37 | -0.568 (inactive) | -1.7 (inactive) | 1.07
38 | B38 | -0.21 (inactive) | -0.538 (inactive) | -0.509 (inactive)
39 | B39 | -0.848 (inactive) | -0.0583 (inactive) | -0.668 (inactive)
40 | B40 | -0.414 (inactive) | 0.374 (inactive) | -1.07 (inactive)
41 | B41 | 10.9 (active) | 12 (active) | 11.1 (active)
42 | B42 | -1.02 (inactive) | -2.52 (inactive) | -2.85 (inactive)
43 | B43 | 0.703 (inactive) | 2.31 | 0.747 (inactive)
44 | B44 | 5.69 (active) | 7.66 (active) | 7.17 (active)
45 | B45 | 7 (active) | 7.17 (active) | 7.2 (active)
46 | B46 | 6.74 (active) | 4.42 (active) | 5.71 (active)
